In PubChem BioAssay (EPA / NIEHS):
Calls of active or inactive are those of the source. Rule for the calls: active = hit-call score of the fitted dose curve at least 0.9, where 1 is the maximum; inactive = score below 0.9.

Experiments:
Conditions in all cases: mRNA level, 48 h; actives raise or lower the signal
[1] = read-out: ABC Transporter (ABCC3), ABCC3 (gene 8714); experiment: LTEA_HepaRG_ABCC3: Life Technologies and Expression Analysis (LTEA) Assay for ABC Transporter (ABCC3) using HepaRG (AID 2283462)
Outline: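 qRT-PCR read-out of ABCC3 transcript, normalized to three housekeeping genes (ACTB, GAPDH, POLR2A), after 48 h chemical exposure of human HepaRG cells. Eight half-log concentrations, highest 100 uM, in 0.5% DMSO; gain or loss fitted relative to DMSO baseline.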

[2] = read-out: ABC Transporter (ABCB11), ABCB11 (gene 8647); experiment: LTEA_HepaRG_ABCB11: Life Technologies and Expression Analysis (LTEA) Assay for ABC Transporter (ABCB11) using HepaRG (AID 2283463)
Outline: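 Using HepaRG cultures held in 0.5% DMSO, chemicals were tested at half-log dilutions from 100 uM for 48 h. Induction or suppression of ABCB11 mRNA, normalized to ACTB, GAPDH and POLR2A, was fitted bidirectionally against vehicle.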

[3] = read-out: ABC Transporter (ABCC2), ABCC2 (gene 1244); experiment: LTEA_HepaRG_ABCC2: Life Technologies and Expression Analysis (LTEA) Assay for ABC Transporter (ABCC2) using HepaRG (AID 2283464)
Outline: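 qRT-PCR (TaqMan, Fluidigm array) read-out of ABCC2 mRNA, normalized to three housekeeping genes. Differentiated HepaRG cells were treated 48 h in serum-free induction medium with 8-point half-log series from 100 uM in 0.5% DMSO; curves fitted bidirectionally relative to DMSO.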

[4] = read-out: Broad substrate specificity ATP-binding cassette transporter ABCG2 (Homo sapiens) (UniProt Q9UNQ0); experiment: LTEA_HepaRG_ABCG2: Life Technologies and Expression Analysis (LTEA) Assay for ABC Transporter (ABCG2) using HepaRG (AID 2283465)
Outline: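 Gene expression of ABCG2 in HepaRG liver cells is quantified by qRT-PCR following 48 h exposure across an eight-point series topping at 100 uM. Values come from bidirectional fitting relative to DMSO vehicle.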

[5] = read-out: ATP-citrate lyase (ACLY), ACLY (gene 47); experiment: LTEA_HepaRG_ACLY: Life Technologies and Expression Analysis (LTEA) Assay for ATP-citrate lyase (ACLY) using HepaRG (AID 2283466)
Outline: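 ACLY expression changes in human HepaRG liver cells are quantified by qRT-PCR after 48 h exposure to test chemicals (maximum 100 uM, half-log steps). Values are fitted in both directions relative to 0.5% DMSO vehicle.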

[6] = read-out: Alkaline Phosphatase, Placental (ALPP) gene, ALPP (gene 250); experiment: LTEA_HepaRG_ALPP: Life Technologies and Expression Analysis (LTEA) Assay for Alkaline Phosphatase, Placental (ALPP) gene using HepaRG (AID 2283468);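 for AC50: differentiated human HepaRG liver cells in serum-free induction medium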
Outline: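 qRT-PCR readout of ALPP mRNA (Fluidigm TaqMan), normalized to ACTB/GAPDH/POLR2A, after 48 h chemical exposure of HepaRG cells; 8-point half-log series, top 100 uM, 0.5% DMSO vehicle. Bidirectional curve fit versus DMSO baseline.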

[7] = read-out: Bcl-2 (BAD) gene, BAD (gene 572); experiment: LTEA_HepaRG_BAD: Life Technologies and Expression Analysis (LTEA) Assay for Bcl-2 (BAD) gene using HepaRG (AID 2283469)
Outline: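 Activity values reflect up- or down-regulation of BAD mRNA in human HepaRG hepatic cells treated 48 h in serum-free medium, with eight-point half-log dosing capped at 100 uM and 0.5% DMSO vehicle.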

[8] = read-out: Bcl-2 (BAX) gene, BAX (gene 581); experiment: LTEA_HepaRG_BAX: Life Technologies and Expression Analysis (LTEA) Assay for Bcl-2 (BAX) gene using HepaRG (AID 2283470)
Outline: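 qRT-PCR read-out of BAX mRNA, normalized to three housekeeping genes, after 48 h chemical exposure of human HepaRG cells in serum-free induction medium; eight-point half-log series, top 100 uM, 0.5% DMSO vehicle; bidirectional fit versus DMSO.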

[9] = read-out: adenosine kinase (ADK) gene, ADK (gene 132); experiment: LTEA_HepaRG_ADK: Life Technologies and Expression Analysis (LTEA) Assay for adenosine kinase (ADK) gene using HepaRG (AID 2283471)
Outline: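 HepaRG (human liver), 48 h chemical exposure, 8-pt half-log series, top 100 uM, 0.5% DMSO vehicle. Readout: ADK mRNA by qRT-PCR vs housekeeping genes; bidirectional curve fit relative to DMSO baseline.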

[10] = read-out: Alpha-fetoprotein (AFP) gene, AFP (gene 174); experiment: LTEA_HepaRG_AFP: Life Technologies and Expression Analysis (LTEA) Assay for Alpha-fetoprotein (AFP) gene using HepaRG (AID 2283472)
Outline: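 qRT-PCR (Fluidigm TaqMan) readout of AFP transcript, normalized to three housekeeping genes, fitted bidirectionally against 0.5% DMSO baseline. HepaRG cells received chemicals for 48 h in serum-free induction medium, top concentration 100 uM, half-log steps.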

BCL2L11 (gene 10018) = experiment: LTEA_HepaRG_BCL2L11: Life Technologies and Expression Analysis (LTEA) Assay for Bcl-2 (BCL2L11) gene using HepaRG (AID 2283473)
Outline: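 HepaRG, 48 h exposure, 8-pt half-log series from 100 uM in 0.5% DMSO, duplicates; qRT-PCR (Fluidigm TaqMan) for BCL2L11, housekeeping-normalized; bidirectional curve fit relative to DMSO baseline.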

[11] = read-out: Apolipoprotein A-V (APOA5) gene, APOA5 (gene 116519); experiment: LTEA_HepaRG_APOA5: Life Technologies and Expression Analysis (LTEA) Assay for Apolipoprotein A-V (APOA5) gene using HepaRG (AID 2283474)
Outline: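 HepaRG, 48 h chemical exposure in serum-free induction medium, 8-pt half-log series (top 100 uM), 0.5% DMSO vehicle, duplicates. Readout: APOA5 mRNA by qRT-PCR, housekeeping-normalized; bidirectional fit vs DMSO baseline.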

[12] = read-out: Apoptosis regulator Bcl-2 (Homo sapiens) (UniProt P10415); experiment: LTEA_HepaRG_BCL2: Life Technologies and Expression Analysis (LTEA) Assay for Bcl-2 gene using HepaRG (AID 2283475)
Outline: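 qRT-PCR read-out (Fluidigm TaqMan) of BCL2 transcript, normalised to three housekeeping genes, after 48 h chemical exposure of HepaRG cells; 8-point half-log series, top 100 uM, 0.5% DMSO vehicle. Gain or loss of signal fitted relative to DMSO baseline.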

[13] = read-out: Bcl-2 (BID) gene, BID (gene 637); experiment: LTEA_HepaRG_BID: Life Technologies and Expression Analysis (LTEA) Assay for Bcl-2 (BID) gene using HepaRG (AID 2283476)
Outline: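 HepaRG, 48 h exposure, 8-pt half-log series, top 100 uM, 0.5% DMSO vehicle, duplicates. Readout: BID mRNA by TaqMan qRT-PCR; housekeeping-normalized; bidirectional curve fit vs DMSO baseline.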

Caspase-3 (Homo sapiens) = Caspase-3 (Homo sapiens) (UniProt P42574); experiment: LTEA_HepaRG_CASP3: Life Technologies and Expression Analysis (LTEA) Assay for cysteine-aspartic acid protease (CASP3) using HepaRG (AID 2283477)
Caspase-3 (Homo sapiens), sequence (P42574 whole entry, looked up): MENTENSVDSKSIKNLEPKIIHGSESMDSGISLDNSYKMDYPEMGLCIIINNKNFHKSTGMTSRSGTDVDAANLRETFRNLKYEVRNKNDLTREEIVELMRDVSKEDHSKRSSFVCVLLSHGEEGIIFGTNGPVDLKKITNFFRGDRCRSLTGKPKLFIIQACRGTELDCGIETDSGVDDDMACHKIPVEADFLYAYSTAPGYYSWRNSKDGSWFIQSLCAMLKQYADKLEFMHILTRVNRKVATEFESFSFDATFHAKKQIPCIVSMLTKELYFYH
Outline: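 HepaRG, 48 h exposure, 8 conc. (top 100 uM, half-log steps, duplicate), 0.5% DMSO vehicle; qRT-PCR of CASP3 transcript, housekeeping-normalised (ACTB/GAPDH/POLR2A); bidirectional curve fit vs DMSO baseline.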

[14] = read-out: Cytochrome P450 (CYP24A1), CYP24A1 (gene 1591); experiment: LTEA_HepaRG_CYP24A1: Life Technologies and Expression Analysis (LTEA) Assay for Cytochrome P450 (CYP24A1) using HepaRG (AID 2283478)
Outline: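 qRT-PCR read-out: CYP24A1 transcript levels normalized to three housekeeping genes, bidirectional curve fits against 0.5% DMSO baseline. Human HepaRG cells treated 48 h with chemicals at eight concentrations from 100 uM in half-log steps.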

[15] = read-out: Cytochrome P450 (CYP1A2), CYP1A2 (gene 1544); experiment: LTEA_HepaRG_CYP1A2: Life Technologies and Expression Analysis (LTEA) Assay for Cytochrome P450 (CYP1A2) using HepaRG (AID 2283479)
Outline: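 HepaRG, 48 h exposure, top 100 uM, half-log 8-pt, 0.5% DMSO vehicle, duplicates. Readout: TaqMan qRT-PCR of CYP1A2 mRNA, housekeeping-normalized (ACTB/GAPDH/POLR2A). Gain/loss fit relative to DMSO baseline.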

[16] = read-out: cysteine-aspartic acid protease (CASP8), CASP8 (gene 841); experiment: LTEA_HepaRG_CASP8: Life Technologies and Expression Analysis (LTEA) Assay for cysteine-aspartic acid protease (CASP8) using HepaRG (AID 2283480)
Outline: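 Concentration-response in duplicate up to 100 uM (half-log steps, 0.5% DMSO) on differentiated HepaRG cultures for 48 h. Expression change of CASP8 mRNA is determined by TaqMan qRT-PCR with housekeeping-gene normalization.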

[17] = read-out: Cytochrome P450 (CYP2B6), CYP2B6 (gene 1555); experiment: LTEA_HepaRG_CYP2B6: Life Technologies and Expression Analysis (LTEA) Assay for Cytochrome P450 (CYP2B6) using HepaRG (AID 2283481)
Outline: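 Read-out is CYP2B6 mRNA by TaqMan qRT-PCR, normalized to three housekeeping genes and fitted bidirectionally against 0.5% DMSO baseline. Human HepaRG cells received test chemicals for 48 h, top concentration 100 uM, half-log dilutions.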

[18] = read-out: Peroxisomal acyl-coenzyme A oxidase 1 (ACOX1) gene, ACOX1 (gene 51); experiment: LTEA_HepaRG_ACOX1: Life Technologies and Expression Analysis (LTEA) Assay for Peroxisomal acyl-coenzyme A oxidase 1 (ACOX1) gene using HepaRG (AID 2283467)
Outline: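 Human HepaRG hepatic cultures, 48 h treatment with test chemicals up to 100 uM. ACOX1 expression read by qRT-PCR relative to 0.5% DMSO vehicle.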

Measured: AC50

Apoptosis regulator Bcl-2 (Homo sapiens), sequence (P10415 whole entry, looked up): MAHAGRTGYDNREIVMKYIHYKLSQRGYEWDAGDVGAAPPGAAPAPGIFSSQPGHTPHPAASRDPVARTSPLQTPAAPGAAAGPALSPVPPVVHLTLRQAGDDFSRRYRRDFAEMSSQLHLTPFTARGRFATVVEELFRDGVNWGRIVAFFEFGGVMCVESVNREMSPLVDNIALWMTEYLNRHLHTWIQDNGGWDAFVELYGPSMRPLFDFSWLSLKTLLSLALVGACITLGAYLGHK
Broad substrate specificity ATP-binding cassette transporter ABCG2 (Homo sapiens), sequence (Q9UNQ0 whole entry, looked up): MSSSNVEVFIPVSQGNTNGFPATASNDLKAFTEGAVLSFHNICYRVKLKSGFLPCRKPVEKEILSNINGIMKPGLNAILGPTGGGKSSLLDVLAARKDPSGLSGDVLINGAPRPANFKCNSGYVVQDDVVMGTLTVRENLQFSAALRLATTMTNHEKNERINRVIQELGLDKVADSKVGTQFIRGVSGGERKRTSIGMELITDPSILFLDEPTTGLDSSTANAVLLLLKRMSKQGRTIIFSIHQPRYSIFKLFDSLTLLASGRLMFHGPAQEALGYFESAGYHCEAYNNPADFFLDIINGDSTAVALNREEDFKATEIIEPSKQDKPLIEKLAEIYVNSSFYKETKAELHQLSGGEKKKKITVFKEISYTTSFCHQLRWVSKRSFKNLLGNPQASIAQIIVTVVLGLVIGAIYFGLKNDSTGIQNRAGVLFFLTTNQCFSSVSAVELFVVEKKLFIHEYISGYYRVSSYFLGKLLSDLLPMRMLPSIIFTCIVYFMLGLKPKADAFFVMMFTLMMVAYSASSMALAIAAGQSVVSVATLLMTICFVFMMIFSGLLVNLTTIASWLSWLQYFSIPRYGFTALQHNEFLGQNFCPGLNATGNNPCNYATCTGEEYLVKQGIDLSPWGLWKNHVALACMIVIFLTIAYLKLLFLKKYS

Cc1c2ccccc2c(C)c2c1ccc1ccccc12
active: [1] 12.7 µM | [2] 30.6 µM | [4] 12.8 µM | [6] 39.7 µM | [8] 63.1 µM | [10] 51.5 µM | BCL2L11 (gene 10018) 29.6 µM | [11] 50 µM | [12] 78.3 µM | [15] 85 µM | [17] 50 µM
inactive: [3] | [5] | [7] | [9] | [13] | Caspase-3 (Homo sapiens) | [14] | [16]

CO[C@H]1/C=C/O[C@@]2(C)Oc3c(C)c(O)c4c(O)c(c(/C=N/N5CCN(C)CC5)c(O)c4c3C2=O)NC(=O)/C(C)=C\C=C\[C@H](C)[C@H](O)[C@@H](C)[C@@H](O)[C@@H](C)[C@H](OC(C)=O)[C@@H]1C
active: [3] 0.344 µM | [6] 31.2 µM | [10] 13 µM | [15] 0.563 µM | [17] 0.359 µM
not listed: [9] | [18]
inactive: all other assays above

O=c1c(-c2ccc(O)cc2)coc2cc(O)cc(O)c12
active: [2] 9.92 µM
not listed: [5] | [10]
inactive: all other assays above

Cc1cccc2ccccc12
not listed: [18]
inactive: all other assays above

O=C(OCCCCCCOC(=O)c1ccccc1)c1ccccc1
active: [15] 12.5 µM
not listed: [9] | [18]
inactive: all other assays above

CN(C)c1ccc(C(=C2C=CC(=[N+](C)C)C=C2)c2ccc(N(C)C)cc2)cc1
active: [1] 85.8 µM | [2] 3.65 µM | [3] 18.8 µM | [5] 12.5 µM | [6] 3.9 µM | [10] 1.91 µM | BCL2L11 (gene 10018) 23.5 µM | [11] 5.32 µM | [12] 5 µM | Caspase-3 (Homo sapiens) 12.1 µM | [15] 2.05 µM | [17] 3.45 µM
inactive: [4] | [8] | [13] | [14] | [16]
